From PubChem BioAssay (NCI) come the findings set out here.

About 79,000 compounds went through this panel and 15% of them were active in at least one assay; those are over-represented in the sample as a whole. A number with no mark means an inactive call. Active and inactive are the calls of the source. Rule as the data show it: active = growth inhibition above about 70%; inactive = the rest.

Assay [1] is described as follows: NCI Yeast Anticancer Drug Screen. Data for the rad50 strain (AID 155).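 Also: 0% = growth of vehicle-only cultures of the same strain.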 The note with it: S. cerevisiae rad50 strain growth inhibition, stronger effect = higher value. Put shortly:
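A DNA repair-deficient yeast mutant serves as the test organism; compound-induced growth inhibition is calculated against vehicle-treated cells.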

The nature of assay [2]: NCI Yeast Anticancer Drug Screen. Data for the mec2-1 strain (AID 157). The note with it: S. cerevisiae mec2-1 strain, stronger effect = higher value. The method, boiled down:
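mec2-1 yeast strain, carrying an alteration in DNA damage repair or cell cycle control, was exposed to compounds; growth inhibition was measured relative to vehicle-treated controls.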

Assay [3] in a line: NCI Yeast Anticancer Drug Screen. Data for the sgs1 mgt1 strain (AID 161).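 Also: 0% = growth of cultures given vehicle only.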 The note with it: S. cerevisiae sgs1 mgt1 strain, stronger effect = higher value. The method, boiled down: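 This yeast growth screen uses a strain with defined DNA-repair lesions; compound-treated growth is compared with vehicle-treated growth.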
A short description of assay [4]: NCI Yeast Anticancer Drug Screen. Data for the cln2 rad14 strain (AID 165).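 Also: 0% = growth equal to vehicle treated cultures.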 Particulars: S. cerevisiae cln2 rad14 strain, stronger effect = higher value. The method, boiled down:
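Yeast carrying cln2 and rad14 alterations (cell cycle control and DNA damage repair) were exposed to compounds. Growth inhibition was measured against vehicle-treated controls.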

Assay [5] is described as follows: NCI Yeast Anticancer Drug Screen. Data for the bub3 strain (AID 167). The note with it: S. cerevisiae bub3 mutant strain, stronger effect = higher value. Put shortly:
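Inhibition values come from growth of compound-treated mutant yeast normalised to vehicle-treated controls.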

The nature of assay [6]: NCI Yeast Anticancer Drug Screen. Data for the mlh1 rad18 strain (AID 175). Particulars: S. cerevisiae mlh1 rad18 strain growth inhibition, stronger effect = higher value. The method, boiled down: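 Growth inhibition of the yeast strain was measured after compound exposure and expressed relative to vehicle-treated controls. The strain carries defined defects in DNA damage repair.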

Setting [7] is: at 5.0 µM (retest, dose inferred, filed as 0.5).
Where [8] appears, read: at 50.0 µM (retest, dose inferred, filed as 5.0).

In the case of `Clc1ccccc1/C=C/c1ccnc2ccccc12`, the growth inhibition in assay [1] (setting [7]) was 1%; in assay [1] (setting [8]), 99% (active); in assay [1] (at 50.0 µM) it was 97.7% (active); in assay [2] (setting [7]), 17%; in assay [2] (setting [8]), 99% (active); in assay [2] (at 50.0 µM), 97.8% (active). The growth inhibition in assay [3] (setting [7]) was 14%; in assay [3] (setting [8]), 99% (active); in assay [3] (at 50.0 µM), 97.9% (active); in assay [4] (setting [7]), -19%; in assay [4] (setting [8]) it was 98% (active); in assay [4] (at 50.0 µM), 96.8% (active). In addition, the growth inhibition in assay [5] (setting [7]) was -3%; in assay [5] (setting [8]), 99% (active); in assay [5] (at 50.0 µM), 97.9% (active); in assay [6] (setting [7]), -5%; in assay [6] (setting [8]), 99% (active); in assay [6] (at 50.0 µM), 98.2% (active).

Take `CC(=O)NC(C)(C)C1CCC(C)=C(c2ccccc2)C1` (configuration not stated): the growth inhibition was -10% in assay [1] (setting [7]); 2% in assay [1] (setting [8]); 32.8% in assay [1] (at 50.0 µM); -9% in assay [2] (setting [7]); -5% in assay [2] (setting [8]); -17.6% in assay [2] (at 50.0 µM). The growth inhibition in assay [3] (setting [7]) was 5%; in assay [3] (setting [8]) it was 8%; in assay [3] (at 50.0 µM), 67.2%; in assay [4] (setting [7]), 19%; in assay [4] (setting [8]) it was 44%; in assay [4] (at 50.0 µM) it was 18.6%. The growth inhibition in assay [5] (setting [7]) was 17%; in assay [5] (setting [8]), 29%; in assay [5] (at 50.0 µM), 27.6%; in assay [6] (setting [7]) it was -3%; in assay [6] (setting [8]), 29%; in assay [6] (at 50.0 µM), -21.2%.

In the case of `Cc1nc2c(cnn2-c2ccccc2)c(=O)o1`, the growth inhibition in assay [1] (setting [7]) was -143%; in assay [1] (setting [8]), -140%; in assay [1] (at 50.0 µM) it was 28.3%; in assay [2] (setting [7]), -52%; in assay [2] (setting [8]) it was -52%; in assay [2] (at 50.0 µM), 2.25%. Also, the growth inhibition in assay [3] (setting [7]) was -57%; in assay [3] (setting [8]), -62%; in assay [3] (at 50.0 µM), -3.15%; in assay [4] (setting [7]), -52%; in assay [4] (setting [8]) it was -45%; in assay [4] (at 50.0 µM), -31.2%. The growth inhibition is -65% in assay [5] (setting [7]); -73% in assay [5] (setting [8]); -0.85% in assay [5] (at 50.0 µM); -115% in assay [6] (setting [7]); -108% in assay [6] (setting [8]); 50.6% in assay [6] (at 50.0 µM).

Regarding `COc1cccc2c1C(=O)c1c(O)c3c(c(O)c1C2=O)C[C@@](O)(C(=O)CO)C[C@@H]3OC1CC(N(C)C)C(O)C(C)O1` (some centres not stated), the growth inhibition in assay [1] (setting [7]) was 94% (active); in assay [1] (setting [8]), 95% (active); in assay [1] (at 50.0 µM) it was 90.1% (active); in assay [2] (setting [7]), 96% (active); in assay [2] (setting [8]) it was 97% (active); in assay [2] (at 50.0 µM) it was 91.8% (active). In addition, the growth inhibition in assay [3] (setting [7]) was 97% (active); in assay [3] (setting [8]) it was 97% (active); in assay [3] (at 50.0 µM), 91.2% (active); in assay [4] (setting [7]) it was 96% (active); in assay [4] (setting [8]) it was 95% (active); in assay [4] (at 50.0 µM), 88.8% (active). Moreover, the growth inhibition in assay [5] (setting [7]) is 95% (active); in assay [5] (setting [8]), 97% (active); in assay [5] (at 50.0 µM), 89.3% (active); in assay [6] (setting [7]), 94% (active); in assay [6] (setting [8]), 94% (active); in assay [6] (at 50.0 µM) it was 90.7% (active).

Turning to `O=C(CSc1nnc(Cc2ccccc2)o1)Nc1cccc(Cl)c1`, the growth inhibition is -20% in assay [1] (setting [7]); 91% (active) in assay [1] (setting [8]); 77% (active) in assay [1] (at 50.0 µM); 14% in assay [2] (setting [7]); 85% (active) in assay [2] (setting [8]); 70% (active) in assay [2] (at 50.0 µM). Besides, the growth inhibition was -2% in assay [3] (setting [7]); 86% (active) in assay [3] (setting [8]); 82.2% (active) in assay [3] (at 50.0 µM); 24% in assay [4] (setting [7]); 91% (active) in assay [4] (setting [8]); 78% (active) in assay [4] (at 50.0 µM). The growth inhibition is 1% in assay [5] (setting [7]); 95% (active) in assay [5] (setting [8]); 77.5% (active) in assay [5] (at 50.0 µM); 9% in assay [6] (setting [7]); 93% (active) in assay [6] (setting [8]); 78.8% (active) in assay [6] (at 50.0 µM).

Take `O=C(Nc1ccc(C(F)(F)F)cc1[N+](=O)[O-])C(=O)C(C(=O)c1ccc2ccccc2c1)C1OC(=O)c2ccccc21` (configuration not stated): the growth inhibition in assay [1] (setting [7]) is 26%; in assay [1] (setting [8]) it was 26%; in assay [1] (at 50.0 µM) it was 2.05%; in assay [2] (setting [7]), 10%; in assay [2] (setting [8]), 10%; in assay [2] (at 50.0 µM) it was 4.85%. For the same molecule, the growth inhibition in assay [3] (setting [7]) was 8%; in assay [3] (setting [8]), 8%; in assay [3] (at 50.0 µM), 13.9%; in assay [4] (setting [7]), 15%; in assay [4] (setting [8]), 15%; in assay [4] (at 50.0 µM) it was -28.6%. In addition, the growth inhibition was 9% in assay [5] (setting [7]); 9% in assay [5] (setting [8]); 22.7% in assay [5] (at 50.0 µM); 10% in assay [6] (setting [7]); 10% in assay [6] (setting [8]); 10.2% in assay [6] (at 50.0 µM).

Turning to `O=C(CC(=O)c1ccccc1)CC(=O)c1ccccc1Br`, the growth inhibition is 1% in assay [1] (setting [7]); 94% (active) in assay [1] (setting [8]); 71.1% (active) in assay [1] (at 50.0 µM); -1% in assay [2] (setting [7]); 93% (active) in assay [2] (setting [8]); 93.5% (active) in assay [2] (at 50.0 µM). For the same molecule, the growth inhibition in assay [3] (setting [7]) was -17%; in assay [3] (setting [8]), 93% (active); in assay [3] (at 50.0 µM), 6.6%; in assay [4] (setting [7]) it was -3%; in assay [4] (setting [8]), 75% (active); in assay [4] (at 50.0 µM) it was 85.5% (active). For the same molecule, the growth inhibition in assay [5] (setting [7]) is -1%; in assay [5] (setting [8]), 96% (active); in assay [5] (at 50.0 µM), 68.7%; in assay [6] (setting [7]), 1%; in assay [6] (setting [8]), 96% (active); in assay [6] (at 50.0 µM), 96.5% (active).

In the case of `COc1ccc(-c2n[nH]c(C(F)(F)F)c2N=NN(C)C)cc1OC`, the growth inhibition in assay [1] (setting [7]) is 97% (active); in assay [1] (setting [8]) it was 98% (active); in assay [1] (at 50.0 µM) it was 98.9% (active); in assay [2] (setting [7]) it was 99% (active); in assay [2] (setting [8]) it was 99% (active); in assay [2] (at 50.0 µM) it was 99.5% (active). Moreover, the growth inhibition is 99% (active) in assay [3] (setting [7]); 99% (active) in assay [3] (setting [8]); 99.4% (active) in assay [3] (at 50.0 µM); 99% (active) in assay [4] (setting [7]); 99% (active) in assay [4] (setting [8]); 99.4% (active) in assay [4] (at 50.0 µM). Moreover, the growth inhibition in assay [5] (setting [7]) was 99% (active); in assay [5] (setting [8]) it was 99% (active); in assay [5] (at 50.0 µM), 99.4% (active); in assay [6] (setting [7]) it was 99% (active); in assay [6] (setting [8]), 99% (active); in assay [6] (at 50.0 µM), 99.6% (active).

Turning to `CN(C)Cc1ccc2[nH]c3c(c2c1)CCCC3`, the growth inhibition in assay [1] (setting [7]) is 4%; in assay [1] (setting [8]), 96% (active); in assay [1] (at 50.0 µM) it was 66.8%; in assay [2] (setting [7]), 11%; in assay [2] (setting [8]) it was 72% (active); in assay [2] (at 50.0 µM) it was 36.6%. The growth inhibition was 2% in assay [3] (setting [7]); 90% (active) in assay [3] (setting [8]); 43.7% in assay [3] (at 50.0 µM); 0% in assay [4] (setting [7]); 72% (active) in assay [4] (setting [8]); 21.2% in assay [4] (at 50.0 µM). In addition, the growth inhibition in assay [5] (setting [7]) was 1%; in assay [5] (setting [8]), 85% (active); in assay [5] (at 50.0 µM) it was 45%; in assay [6] (setting [7]), 28%; in assay [6] (setting [8]), 93% (active); in assay [6] (at 50.0 µM), 65.1%.
